Measured values published in PubChem BioAssay.
Activity calls are given as the source filed them.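 Rule for the calls, unless noted: active = normalized viability below 100% at a tested concentration; inactive = the rest.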

Legend:
[1] = ovarian cancer cell viability with rucaparib, profiling panel, oncology-focused library, rucaparib conditional (AID 1508598); conditions: patient-derived ovarian cancer cells, CellTiter-Glo viability, 144 h, active compounds read low
[2] = target: NAD(+) hydrolase SARM1 (Homo sapiens) (UniProt Q6SZW1); experiment: SARM1 TIR NADase inhibitors, cell lysate, NAD-Glo luminescence (AID 1508614;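 active = compound whose remaining NAD level is above about 45 nM, limit read from the data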;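 note: higher remaining NAD means stronger inhibition of SARM1 NADase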); conditions: SAM-TIR HEK293T lysate NADase, at 1 µM, active compounds read high
[3] = target: Mitogen-activated protein kinase 7 (Homo sapiens) (UniProt Q13164); experiment: ERK5 transactivation activators in reporter cells, primary screen, cell-based, HTS (AID 1508626;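 active = luciferase signal above three times the same-plate solvent-only control wells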;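 note: luciferase driven by Gal4-ERK5 fusion binding five Gal4 sites before minimal TATA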); conditions: HeLa Gal4-ERK5 transactivation, 18 h, at 5 µM, active compounds read high
[4] = at 0.000305 µM, OCI-C5x cells, with rucaparib 10 µM, 100% = cells with rucaparib alone
[5] = at 0.000305 µM, OCI-C5x cells, without rucaparib
[6] = at 0.000305 µM, OCI-P5x cells, with rucaparib 20 µM, 100% = cells with rucaparib alone
[7] = at 0.000305 µM, OCI-P5x cells, without rucaparib
[8] = at 0.00122 µM, OCI-C5x cells, with rucaparib 10 µM, 100% = cells with rucaparib alone
[9] = at 0.00122 µM, OCI-C5x cells, without rucaparib
[10] = at 0.00122 µM, OCI-P5x cells, with rucaparib 20 µM, 100% = cells with rucaparib alone
[11] = at 0.00122 µM, OCI-P5x cells, without rucaparib
[12] = at 0.00488 µM, OCI-C5x cells, with rucaparib 10 µM, 100% = cells with rucaparib alone
[13] = at 0.00488 µM, OCI-C5x cells, without rucaparib
[14] = at 0.00488 µM, OCI-P5x cells, with rucaparib 20 µM, 100% = cells with rucaparib alone
[15] = at 0.00488 µM, OCI-P5x cells, without rucaparib
[16] = at 0.0195 µM, OCI-C5x cells, with rucaparib 10 µM, 100% = cells with rucaparib alone
[17] = at 0.0195 µM, OCI-C5x cells, without rucaparib
[18] = at 0.0195 µM, OCI-P5x cells, with rucaparib 20 µM, 100% = cells with rucaparib alone
[19] = at 0.0195 µM, OCI-P5x cells, without rucaparib
[20] = at 0.0781 µM, OCI-C5x cells, with rucaparib 10 µM, 100% = cells with rucaparib alone
[21] = at 0.0781 µM, OCI-C5x cells, without rucaparib
[22] = at 0.0781 µM, OCI-P5x cells, with rucaparib 20 µM, 100% = cells with rucaparib alone
[23] = at 0.0781 µM, OCI-P5x cells, without rucaparib
[24] = at 0.313 µM, OCI-C5x cells, with rucaparib 10 µM, 100% = cells with rucaparib alone
[25] = at 0.313 µM, OCI-C5x cells, without rucaparib
[26] = at 0.313 µM, OCI-P5x cells, with rucaparib 20 µM, 100% = cells with rucaparib alone
[27] = at 0.313 µM, OCI-P5x cells, without rucaparib
[28] = at 1.25 µM, OCI-C5x cells, with rucaparib 10 µM, 100% = cells with rucaparib alone
[29] = at 1.25 µM, OCI-C5x cells, without rucaparib
[30] = at 1.25 µM, OCI-P5x cells, with rucaparib 20 µM, 100% = cells with rucaparib alone
[31] = at 1.25 µM, OCI-P5x cells, without rucaparib
[32] = at 5 µM, OCI-C5x cells, with rucaparib 10 µM, 100% = cells with rucaparib alone
[33] = at 5 µM, OCI-C5x cells, without rucaparib
[34] = at 5 µM, OCI-P5x cells, with rucaparib 20 µM, 100% = cells with rucaparib alone
[35] = at 5 µM, OCI-P5x cells, without rucaparib

Chain of NAD(+) hydrolase SARM1 (Homo sapiens) (Q6SZW1 whole entry, looked up, the tested form may be a part): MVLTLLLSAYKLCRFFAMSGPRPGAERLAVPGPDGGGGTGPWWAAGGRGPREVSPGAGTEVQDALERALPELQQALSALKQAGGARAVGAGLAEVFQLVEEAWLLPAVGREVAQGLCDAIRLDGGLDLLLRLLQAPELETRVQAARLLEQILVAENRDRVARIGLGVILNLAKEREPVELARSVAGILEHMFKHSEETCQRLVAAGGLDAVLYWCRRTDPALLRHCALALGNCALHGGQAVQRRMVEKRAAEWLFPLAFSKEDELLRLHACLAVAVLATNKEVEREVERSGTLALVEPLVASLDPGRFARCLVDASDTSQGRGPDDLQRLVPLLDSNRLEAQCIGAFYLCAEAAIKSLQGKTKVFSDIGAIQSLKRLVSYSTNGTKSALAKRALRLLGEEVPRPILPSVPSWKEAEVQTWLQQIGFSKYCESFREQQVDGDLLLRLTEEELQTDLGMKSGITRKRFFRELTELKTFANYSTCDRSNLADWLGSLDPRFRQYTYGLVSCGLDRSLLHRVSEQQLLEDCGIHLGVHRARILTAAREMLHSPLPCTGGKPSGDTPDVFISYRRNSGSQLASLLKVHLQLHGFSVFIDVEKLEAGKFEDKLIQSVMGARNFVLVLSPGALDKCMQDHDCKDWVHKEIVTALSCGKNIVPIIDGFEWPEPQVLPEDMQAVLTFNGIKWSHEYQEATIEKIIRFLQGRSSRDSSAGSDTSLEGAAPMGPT
Chain of Mitogen-activated protein kinase 7 (Homo sapiens) (Q13164 whole entry, looked up, the tested form may be a part): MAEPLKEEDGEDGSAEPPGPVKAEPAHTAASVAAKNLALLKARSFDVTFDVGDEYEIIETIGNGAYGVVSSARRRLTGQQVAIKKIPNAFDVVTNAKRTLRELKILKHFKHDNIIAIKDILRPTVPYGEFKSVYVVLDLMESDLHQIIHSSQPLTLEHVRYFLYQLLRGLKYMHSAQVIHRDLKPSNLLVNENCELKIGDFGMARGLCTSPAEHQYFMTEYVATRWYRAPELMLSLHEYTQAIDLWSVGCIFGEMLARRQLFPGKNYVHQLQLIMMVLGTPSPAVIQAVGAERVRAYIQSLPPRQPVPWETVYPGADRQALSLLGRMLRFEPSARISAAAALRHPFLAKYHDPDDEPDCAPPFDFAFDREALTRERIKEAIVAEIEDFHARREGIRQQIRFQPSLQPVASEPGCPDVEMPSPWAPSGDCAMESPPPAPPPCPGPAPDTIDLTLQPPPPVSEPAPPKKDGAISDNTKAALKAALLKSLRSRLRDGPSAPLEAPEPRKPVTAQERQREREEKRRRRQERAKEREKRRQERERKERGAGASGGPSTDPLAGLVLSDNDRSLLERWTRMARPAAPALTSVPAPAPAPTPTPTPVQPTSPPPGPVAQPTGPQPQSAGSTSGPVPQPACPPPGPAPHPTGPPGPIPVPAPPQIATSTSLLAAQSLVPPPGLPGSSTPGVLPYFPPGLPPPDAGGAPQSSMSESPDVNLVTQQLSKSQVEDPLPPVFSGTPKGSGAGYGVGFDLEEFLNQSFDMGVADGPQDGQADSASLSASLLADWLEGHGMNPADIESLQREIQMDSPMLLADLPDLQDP

CC(=O)O[C@@]1(C(C)=O)CC[C@H]2[C@@H]3C[C@H](C)C4=CC(=O)CC[C@]4(C)[C@@H]3CC[C@@]21C
inactive: viability [1, 4] 108% | viability [1, 5] 122% | viability [1, 7] 101% | viability [1, 8] 113% | viability [1, 9] 120% | viability [1, 10] 101% | viability [1, 11] 103% | viability [1, 12] 122% | viability [1, 13] 119% | viability [1, 14] 103% | viability [1, 15] 107% | viability [1, 16] 114% | viability [1, 17] 118% | viability [1, 18] 104% | viability [1, 19] 113% | viability [1, 20] 106% | viability [1, 21] 114% | viability [1, 23] 111% | viability [1, 24] 122% | viability [1, 25] 118% | viability [1, 26] 102% | viability [1, 27] 110% | viability [1, 28] 107% | viability [1, 29] 120% | viability [1, 30] 106% | viability [1, 31] 111% | viability [1, 32] 105% | viability [1, 33] 121% | viability [1, 35] 105%
active: viability [1, 6] 94.9% | viability [1, 22] 94% | viability [1, 34] 92.5%

CC(=O)[C@]1(O)Cc2c(O)c3c(c(O)c2[C@H](O[C@H]2C[C@H](N)[C@H](O)[C@H](C)O2)C1)C(=O)c1ccccc1C3=O
inactive: viability [1, 4] 107% | viability [1, 5] 103% | viability [1, 6] 110% | viability [1, 7] 115% | viability [1, 8] 105% | viability [1, 9] 107% | viability [1, 10] 107% | viability [1, 11] 112% | viability [1, 12] 104% | viability [1, 14] 110% | viability [1, 16] 148% | viability [1, 17] 112%
active: viability [1, 13] 73.9% | viability [1, 15] 96.9% | viability [1, 18] 74% | viability [1, 19] 36.9% | viability [1, 20] 82.5% | viability [1, 21] 7.56% | viability [1, 22] 55.5% | viability [1, 23] 12.2% | viability [1, 24] 3.18% | viability [1, 25] 1.75% | viability [1, 26] 19% | viability [1, 27] 7.09% | viability [1, 28] 1.52% | viability [1, 29] 1.48% | viability [1, 30] 9.24% | viability [1, 31] 4.04% | viability [1, 32] 3.72% | viability [1, 33] 3.03% | viability [1, 34] 4.45% | viability [1, 35] 3.64%

O=C(NCc1ccccc1)OCCO
inactive: remaining NAD [2] 10 nM

C[C@@H]1O[C@@H]1P(=O)(O)O
inactive: luciferase signal [3] 76 AU

C[C@]12CC[C@@H]3c4ccc(OC(=O)c5ccccc5)cc4CC[C@H]3[C@@H]1CC[C@@H]2O
inactive: luciferase signal [3] 56 AU

O=C(O)C(O)C(O)(Cc1ccc(O)cc1)C(=O)O (stereo not given)
inactive: luciferase signal [3] 16 AU

C[C@H]1C[C@@H]2[C@H]([C@@H](O)C[C@@]3(C)[C@H]2CC[C@]3(O)C(=O)COC(=O)CCC(=O)O)[C@@]2(C)C=CC(=O)C=C12
inactive: remaining NAD [2] 10 nM | luciferase signal [3] 72 AU

CO[C@@H]1[C@@H](O[C@@H]2O[C@H](C)[C@@H](O[C@H]3C[C@@](C)(O)[C@@H](O)[C@H](C)O3)[C@H](N(C)C)[C@H]2O)[C@@H](CC=O)C[C@@H](C)[C@@H](O[C@H]2CC[C@H](N(C)C)[C@@H](C)O2)/C=C/C=C/C[C@@H](C)OC(=O)C[C@H]1O
inactive: remaining NAD [2] 10 nM | luciferase signal [3] 216 AU

CC(=O)O[C@@](C)(CCC=C(C)C)C1CC=C(C)CC1 (stereo not given in full)
inactive: luciferase signal [3] 72 AU

O[C@H]1[C@H](O)[C@@H](O)C2OC[C@H]1O2
inactive: luciferase signal [3] 60 AU

CC1(C)O[C@H]2[C@H](O)C[C@](O)(C(N)=O)C[C@H]2O1
inactive: luciferase signal [3] 20 AU

O=C(O)C1=C(CSc2nnnn2CS(=O)(=O)O)CS[C@@H]2[C@H](NC(=O)[C@H](O)c3ccccc3)C(=O)N12
inactive: remaining NAD [2] 10 nM | luciferase signal [3] 84 AU

C=CCCCCCCCCCCCC(O)CC(O)COC(C)=O (stereo not given)
inactive: luciferase signal [3] 48 AU

COC(=O)C[C@H]1C(C)(C)C(=O)[C@@H]2CC3=C4CC(=O)O[C@@H](c5ccoc5)[C@]4(C)CC[C@@H]3[C@@]1(C)C2=O
inactive: luciferase signal [3] 32 AU

CC1(C)S[C@@H]2[C@H](NC(=O)[C@H](C(=O)O)c3ccsc3)C(=O)N2[C@H]1C(=O)O
inactive: remaining NAD [2] 10 nM | luciferase signal [3] 44 AU

COC(=O)C[C@H]1C(C)(C)C(=O)[C@@H]2CC3C4=CC(=O)O[C@@H](c5ccoc5)[C@]4(C)CCC3[C@@]1(C)C2=O (stereo not given in full)
inactive: luciferase signal [3] 24 AU

C[C@@H]1C\C=C/C=C/C=C/C=C/[C@H](O[C@@H]2O[C@H](C)[C@@H](O)[C@H](N)[C@@H]2O)C[C@@H]2O[C@](O)(C[C@@H](O)C[C@@H]3O[C@@H]3/C=C\C(=O)O1)C[C@H](O)[C@H]2C(=O)O
inactive: remaining NAD [2] 10 nM | luciferase signal [3] 292 AU

C[C@H]1[C@@H](O)O[C@@H]2O[C@@]3(C)CC[C@H]4[C@H](C)CC[C@@H]1[C@@]24OO3
inactive: luciferase signal [3] 52 AU

CC1(C)S[C@@H]2[C@H](N3C(=O)[C@@H](c4ccccc4)NC3(C)C)C(=O)N2[C@H]1C(=O)O
inactive: remaining NAD [2] 10 nM | luciferase signal [3] 40 AU

CC(=O)[C@H]1CC[C@H]2[C@@H]3CC=C4C[C@@H](OC(=O)CCC(=O)O)CC[C@]4(C)[C@H]3CC[C@]12C
inactive: remaining NAD [2] 10 nM | luciferase signal [3] 52 AU

CC1(C)C[C@@H]2/C(CO)=C\C=C/[C@@](C)(O)CC[C@]21O
inactive: luciferase signal [3] 64 AU
